In PubChem BioAssay AID1362 (SRMLSC, 2008) one finds inhibition data, which are given here for eleven compounds.

This assay can be described thus: growth inhibition of WT strain, primary screen, mitochondrial fusion inhibitor project, WT and mutant strains, chemical genetic (AID 1362). As to conditions: mitochondrial fusion phenotypic screen, at 10 µM.
[1] abbreviates: WT strain, growth inhibition, stronger effect = higher value.

The whole screen tested about 190,000 compounds, of which about 4,000 (2.1%) were called active. No stated cut-off is given here; in the data, active means inhibition above about 58%; inactive means the rest, inconclusive results apart; tested in S. cerevisiae. The sample as a whole holds a higher share of actives than the screen did.

Take `O=C(Nc1cccc(S(=O)(=O)N2CCCCC2)c1)c1ccc2c(c1)OCO2`: the inhibition under setting [1] was 9.86% (inactive) and the inhibition (mutant strain inhibition) was 4.97%.
Take `CCN(CC)CCNC(=O)c1ccc(NS(=O)(=O)c2ccc3c(c2)OCCO3)cc1`: the inhibition by setting is: under setting [1], -8.91% (inactive); (mutant strain inhibition) 1.15%.
Turning to `FC(F)(F)c1cc(-c2ccco2)nc(NCc2ccc(Cl)cc2)n1`, the inhibition was 76.9% (active) under setting [1] and 17.2% (mutant strain inhibition).
For `CCC(=O)N(Cc1cc2ccccc2[nH]c1=O)c1ccc(OC)cc1`, in that order: -16% (inactive) and 1.27%.
The corresponding values for `COc1ccc(CN2CCCC(C(=O)c3ccc(Cl)cc3)C2)cc1Cn1cncn1` (configuration not stated) are -19.6% (inactive) and -4.89%.
With `Cc1nn(C)cc1/C=N/NC(=O)c1sc2ccccc2c1Cl`, the inhibition was -10.9% (inactive) under setting [1] and 2.17% (mutant strain inhibition).
For `COc1ccc(CN2CN(C3CCCC3)CSC2=S)cc1`, in that order: -12.1% (inactive) and -26.6%.
`CCCc1cc(-c2n[nH]c(=S)n2Cc2ccccc2)cs1`: the inhibition is, setting by setting: under setting [1], 65.6% (active); (mutant strain inhibition) 36.1%.
The corresponding values for `Cc1ccc(NC(=S)N(CCCN2CCC(C)CC2)Cc2ccco2)cc1` are 2.89% (inactive) and 13.6%.
On to `c1ccc2c(c1)OCC(CNc1ncnc3nc[nH]c13)O2` (configuration not stated), for which the inhibition by setting is: under setting [1], 5.51% (inactive); (mutant strain inhibition) -5.69%.
Regarding `O=C(Nc1ccc2cn[nH]c2c1)c1ccc(S(=O)(=O)N2CCOCC2)cc1`, the inhibition reads like this: under setting [1], 2.7% (inactive); (mutant strain inhibition) 11.1%.

What is called inhibition is the drop in the measured response relative to a control, in per cent.
